# Over roughly 33,000 sequences, “e-score” has its median near -0.05; the highest 2% begin near 0.38. The full list was thinned out, with the highest values kept by preference.
# Target: T1, SIX1-Q177R homeodomain (human, UniProt Q15475 108-198, Q177R)
# T1 sequence: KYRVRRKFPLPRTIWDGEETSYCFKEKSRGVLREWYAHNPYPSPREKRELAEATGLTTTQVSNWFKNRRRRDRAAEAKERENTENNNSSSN
# Assay: universal protein binding microarray; Universal all-10-mer PBM (8x60K, AMADID 030236), 300 nM GST-tagged protein, Alexa Fluor 488 anti-GST; buffer, salt, pH and temperature not stated (as in Berger); high values mean tight binding
# Settings: protein: ivt; tags: N-terminal GST; dsDNA, one strand shown
# How it was run: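 GST-tagged homeodomains were made by in vitro transcription/translation and quantified by anti-GST western blot against a recombinant GST standard curve. They were applied in duplicate at 300 nM final concentration to universal 'all 10-mer' protein binding microarrays (8×60K format). Binding was quantified as 8-mer E-scores with the Universal PBM Analysis Suite.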
row,Sequence,binding signal
1,GACCCGGA,0.184 ± 0.0271 E-score
2,CAATGGTG,0.299 E-score
3,GAGGTGTA,0.466 ± 0.00775 E-score
4,AGGGCGTG,0.169 ± 0.0301 E-score
5,AACACTCC,0.379 ± 0.0156 E-score
6,CCCCAACA,0.278 ± 0.00752 E-score
7,CACCTGGC,0.152 ± 0.00727 E-score
8,CACCGTAC,0.365 ± 0.0199 E-score
9,CACCAGGA,0.25 ± 0.00664 E-score
10,CTAAGACA,0.2225 ± 0.00145 E-score
11,GCTACCAC,0.181 ± 0.00856 E-score
12,ATACCCAG,0.274 ± 0.0157 E-score
13,GTTGTGTA,0.255 ± 0.0169 E-score
14,CAAAGGGG,0.188 ± 0.0422 E-score
15,AGGGGTAG,0.269 ± 0.00879 E-score
16,CCCCAGGA,0.173 ± 0.00623 E-score
17,AAGTGTCA,0.418 ± 0.0194 E-score
18,CACCGCTG,0.249 ± 0.0245 E-score
19,TCGGGTCA,0.197 ± 0.0386 E-score
20,GTGTATCA,0.392 ± 0.0104 E-score
21,CGTGAACC,0.17 ± 0.0126 E-score
22,AACACGTT,0.272 ± 0.0421 E-score

row,Sequence,binding signal
1,CTCGTGTA,0.398 ± 0.00843 E-score
2,CGGGTGTA,0.47551 ± 0.00024 E-score
3,CCCCGAGC,0.198 ± 0.0241 E-score
4,TCACACGA,0.226 ± 0.00234 E-score
5,ACCCCGCC,0.271 ± 0.018 E-score
6,ACTACACT,0.431 ± 0.0136 E-score
7,TGTTATAA,0.267 ± 0.015 E-score
8,CACCTGTC,0.224 ± 0.0498 E-score
9,CCGTGTCA,0.465 ± 0.00781 E-score
10,CTTACACA,0.231 ± 0.0061 E-score
11,ATGTGTAA,0.225 ± 0.00674 E-score
12,CACGGCTC,0.154 ± 0.0275 E-score
13,TACTGACA,0.22 ± 0.0513 E-score
14,ACACTTCT,0.374 ± 0.0413 E-score
15,ATCACACG,0.318 ± 0.0128 E-score
16,CACCTTGC,0.258 ± 0.0162 E-score
17,CGGGGATC,0.212 ± 0.00313 E-score
18,CACTAAAG,0.185 ± 0.042 E-score
19,ATCGGCAC,0.175 ± 0.0126 E-score
20,CCATAACA,0.2144 ± 0.000806 E-score
21,AGGGGTAC,0.273 ± 0.0106 E-score
22,CACTGCCG,0.26 ± 0.0036 E-score

row,Sequence,binding signal
1,GTAGAGTA,0.2533 ± 0.000997 E-score
2,ATACCCGC,0.266 ± 0.0158 E-score
3,CAGTGTGA,0.306 ± 0.0246 E-score
4,CATACCCC,0.205 ± 0.0264 E-score
5,CACTTCCA,0.202 ± 0.0394 E-score
6,AGAAAACA,0.192 ± 0.0184 E-score
7,ACACTTTC,0.354 ± 0.0256 E-score
8,AACACTGC,0.375 ± 0.0233 E-score
9,ACTACACA,0.265 ± 0.0483 E-score
10,GGTGCAAC,0.272 ± 0.00472 E-score
11,TATTCTAA,0.213 ± 0.0183 E-score
12,CCAAACAC,0.3825 ± 0.00157 E-score
13,CACCAAAC,0.283 ± 0.0195 E-score
14,CACACCTG,0.389 ± 0.0159 E-score
15,ACACCGAT,0.473 ± 0.00479 E-score
16,CAGAGCAC,0.19 ± 0.0352 E-score
17,GCACAACA,0.156 ± 0.0323 E-score
18,ACTCGGAC,0.179 ± 0.0406 E-score
19,GCAAACAC,0.351 ± 0.00619 E-score
20,ACACGTTG,0.331 ± 0.0165 E-score
21,CATTACTC,0.173 ± 0.0527 E-score
22,CGTGTTAG,0.38 ± 0.00955 E-score

row,Sequence,binding signal
1,GCACACGC,0.256 ± 0.0166 E-score
2,AGGGGGTG,0.396 ± 0.00554 E-score
3,TACGTACA,0.18 ± 0.0207 E-score
4,CCCTAGTC,0.167 ± 0.0143 E-score
5,CACCGCAG,0.241 ± 0.0286 E-score
6,AAGCTACA,0.178 ± 0.0271 E-score
7,AAGGGGTA,0.2871 ± 0.000587 E-score
8,CCACACGG,0.197 ± 0.0212 E-score
9,GCATAAAC,0.184 ± 0.0176 E-score
10,ACCCCTGC,0.235 ± 0.0269 E-score
11,AACCAGTG,0.183 ± 0.00569 E-score
12,CACGCCTG,0.202 ± 0.0125 E-score
13,CGTGTCAG,0.441 ± 0.0089 E-score
14,AGTGTGTC,0.283 ± 0.029 E-score
15,ACCCTAAG,0.1853 ± 0.00154 E-score
16,GCGCACCC,0.236 ± 0.0394 E-score
17,ACCAACTC,0.169 ± 0.01 E-score
18,CCCCAATA,0.153 ± 0.00289 E-score
19,CACCACTG,0.342 ± 0.00325 E-score
20,ACACTCCT,0.391 ± 0.0158 E-score
21,ACACTCGT,0.351 ± 0.0272 E-score
22,ACACAATC,0.178 ± 0.0434 E-score
